Source: PubChem BioAssay (Tox21)
Results filed as inconclusive are left out. A call without a number means that no potency is given here. The source made the active and inactive calls. Calls follow the shape of the dose curve; as a rule, active = well fitted cell-killing curve with a large enough effect in the repeat runs; inconclusive = weak or mixed curves, or effect the other way; inactive = flat fitted curve, though single readings scatter.

Assay: cAMP Responsive Elements (CRE) small molecule antagonists, cell-based qHTS assay: qHTS cell viability counter screen (AID 2060913); also: nearly all actives have a fitted effect of over 40% in size
Details: CRE-bla HEK293T viability, CellTiter-Glo luminescence, 5 h; series mostly up to 92.4 µM
In short: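 CRE-bla HEK293T cells were seeded in assay medium with 10% dialyzed FBS, incubated 18 hrs at 37 C, then exposed to compounds plus 0.25 uM final NKH477 for 3 hrs. Viability was read by CellTiter-Glo luminescence after 30 min, in the same wells.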

SMILES | Potency
CC1=NN(c2ccccc2)C(=O)C1 | inactive
COc1ccc2c(c1)c1c3n2CCN(C)C3=NCC1 | inactive
CCCCCCCC=O | inactive
C[N+]1([O-])CCOCC1 | inactive
O=C(O)CCN(C1(C(=O)NO)CCCC1)S(=O)(=O)c1ccc(Oc2ccc(F)cc2)cc1 | inactive
CC(=O)C1CCCCC1=O (stereo not given) | inactive
FC(F)(F)C(F)(F)C(F)(F)C(F)(F)CCI | inactive
COc1cc(N)c(Cl)cc1C(=O)NC1CCN(Cc2ccccc2)CC1 | inactive
CC[Si](OC(C)=O)(OC(C)=O)OC(C)=O | inactive
COc1nccnc1NS(=O)(=O)c1ccc(N)cc1 | inactive
O=C(O)CCc1nc2ccccc2[nH]1 | inactive
CC(C)(C)NC(N)=O | inactive
CCC(C)(C)OC | inactive
CN1CCC(=C2c3ccccc3CCc3cccnc32)CC1 | inactive
Cc1cc(C(=C2C=CC(=Nc3ccc(S(=O)(=O)O)cc3S(=O)(=O)O)C=C2)c2ccc(Nc3ccc(S(=O)(=O)O)cc3)cc2)ccc1N | inactive
C=CC(=O)[O-].C=CC(=O)[O-].[Zn+2] | inactive
C=C(C)CS(=O)(=O)O | inactive
CNC(=O)N(c1ccccc1)c1ccccc1 | inactive
COc1cc([C@@H]2c3cc4c(cc3[C@H](O)[C@H]3COC(=O)[C@H]23)OCO4)cc(OC)c1OC | inactive
CC/C(C)=N/O | inactive

SMILES | Potency
CCC(=O)CC | inactive
COc1cc(-c2ccc(=O)[nH]n2)ccc1OC(F)F | inactive
C[Si](C)O[Si](C)C | inactive
c1ccc2sc(SSN3CCOCC3)nc2c1 | inactive
Cc1[nH]c(=O)c(C#N)cc1-c1ccc2nccn2c1 | inactive
Nc1cc(C(=O)O)c(O)c(S(=O)(=O)O)c1 | inactive
CC[C@@H](N)CO | inactive
C/C=C/c1ccc(O)c(OC)c1 | inactive
CCCC(C)c1ccccc1O (stereo not given) | inactive
Cc1c(C)c2c(c(C)c1O)CC[C@@](C)(CCC[C@H](C)CCC[C@H](C)CCCC(C)C)O2 | inactive
c1coc(Cn2cccc2)c1 | inactive
CC(=O)O[C@]1(C(C)=O)CC[C@H]2[C@@H]3C=C(Cl)C4=CC(=O)[C@@H]5C[C@@H]5[C@]4(C)[C@H]3CC[C@@]21C | inactive
CCNC(=O)C1CC(C)CCC1C(C)C (stereo not given) | inactive
CCCCC/C=C\CCC=O | inactive
NCCS(=O)(=O)O | inactive
c1ccc2[nH]ccc2c1 | inactive
CN(C)C(=N)N=C(N)N | inactive
O=C1OC(=O)c2cc(-c3ccc4c(c3)C(=O)OC4=O)ccc21 | inactive
CCCN(CCC)C(=O)SCC | inactive
CC(=O)Nc1cccc(N)c1 | inactive

Assay: cAMP Responsive Elements (CRE) small molecule agonists, cell-based qHTS assay: qHTS cell viability counter screen (AID 2060914); also: nearly all actives have a fitted effect of over 50% in size
Details: CRE-bla HEK293T viability, CellTiter-Glo luminescence, 5 h; series mostly up to 92.4 µM
In short: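 Cytotoxicity was measured as ATP luminescence (CellTiter-Glo, 30 min at room temperature) in the same wells as the CRE-bla FRET read-out. HEK293T CRE-bla cells had 3 h compound exposure at 37C/5% CO2.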

SMILES | Potency
CC1=NN(c2ccccc2)C(=O)C1 | inactive
COc1ccc2c(c1)c1c3n2CCN(C)C3=NCC1 | inactive
CCCCCCCC=O | inactive
C[N+]1([O-])CCOCC1 | inactive
O=C(O)CCN(C1(C(=O)NO)CCCC1)S(=O)(=O)c1ccc(Oc2ccc(F)cc2)cc1 | inactive
CC(=O)C1CCCCC1=O (stereo not given) | inactive
FC(F)(F)C(F)(F)C(F)(F)C(F)(F)CCI | inactive
COc1cc(N)c(Cl)cc1C(=O)NC1CCN(Cc2ccccc2)CC1 | inactive
CC[Si](OC(C)=O)(OC(C)=O)OC(C)=O | inactive
COc1nccnc1NS(=O)(=O)c1ccc(N)cc1 | inactive
O=C(O)CCc1nc2ccccc2[nH]1 | inactive
CC(C)(C)NC(N)=O | inactive
CCC(C)(C)OC | inactive
CN1CCC(=C2c3ccccc3CCc3cccnc32)CC1 | inactive
Cc1cc(C(=C2C=CC(=Nc3ccc(S(=O)(=O)O)cc3S(=O)(=O)O)C=C2)c2ccc(Nc3ccc(S(=O)(=O)O)cc3)cc2)ccc1N | inactive
C=CC(=O)[O-].C=CC(=O)[O-].[Zn+2] | inactive
C=C(C)CS(=O)(=O)O | inactive
CNC(=O)N(c1ccccc1)c1ccccc1 | inactive
COc1cc([C@@H]2c3cc4c(cc3[C@H](O)[C@H]3COC(=O)[C@H]23)OCO4)cc(OC)c1OC | inactive
CC/C(C)=N/O | inactive

SMILES | Potency
CCC(=O)CC | inactive
COc1cc(-c2ccc(=O)[nH]n2)ccc1OC(F)F | inactive
C[Si](C)O[Si](C)C | inactive
c1ccc2sc(SSN3CCOCC3)nc2c1 | inactive
Cc1[nH]c(=O)c(C#N)cc1-c1ccc2nccn2c1 | inactive
Nc1cc(C(=O)O)c(O)c(S(=O)(=O)O)c1 | inactive
CC[C@@H](N)CO | inactive
C/C=C/c1ccc(O)c(OC)c1 | inactive
CCCC(C)c1ccccc1O (stereo not given) | inactive
Cc1c(C)c2c(c(C)c1O)CC[C@@](C)(CCC[C@H](C)CCC[C@H](C)CCCC(C)C)O2 | inactive
c1coc(Cn2cccc2)c1 | inactive
CC(=O)O[C@]1(C(C)=O)CC[C@H]2[C@@H]3C=C(Cl)C4=CC(=O)[C@@H]5C[C@@H]5[C@]4(C)[C@H]3CC[C@@]21C | inactive
CCNC(=O)C1CC(C)CCC1C(C)C (stereo not given) | inactive
CCCCC/C=C\CCC=O | inactive
NCCS(=O)(=O)O | inactive
c1ccc2[nH]ccc2c1 | inactive
CN(C)C(=N)N=C(N)N | inactive
O=C1OC(=O)c2cc(-c3ccc4c(c3)C(=O)OC4=O)ccc21 | inactive
CCCN(CCC)C(=O)SCC | inactive
CC(=O)Nc1cccc(N)c1 | inactive
